# Results: PubChem BioAssay
# What was measured:
# [1] = biological target: Tumor necrosis factor receptor superfamily member 10B (Homo sapiens) (UniProt O14763); test: caspase-8 TRAIL sensitization, hit retest, confirmation, cell-based, NB7+caspase-8, with/without TRAIL, luminescence panel (AID 651596); conditions: NB7 neuroblastoma + caspase-8, TRAIL sensitization, luminescence viability, with TRAIL, mean of runs, at 10 µM, stronger effect = higher value
# [2] = as above; conditions: NB7 neuroblastoma + caspase-8, without TRAIL, luminescence viability, without TRAIL, mean of runs, at 10 µM
# [3] = biological target: Tumor necrosis factor receptor superfamily member 10B (Homo sapiens) (UniProt O14763); test: TRAIL sensitizers in caspase-8 expressing neuroblastoma cells, dose response, NB7 cells plus caspase-8, luminescence, panel (AID 652002); conditions: NB7 neuroblastoma +caspase-8, TRAIL sensitization, luminescence viability, NB7+Caspase-8, with TRAIL, run 1; at 12.5 µM (top of the series)
# [4] = biological target: Tumor necrosis factor receptor superfamily member 10B (Homo sapiens) (UniProt O14763); test: as above; conditions: NB7 neuroblastoma +caspase-8, TRAIL sensitization, luminescence viability, NB7+Caspase-8, with TRAIL, run 2; at 12.5 µM (top of the series)
# [5] = as above; conditions: NB7 neuroblastoma +caspase-8, no TRAIL, compound-alone cytotoxicity counter-screen, luminescence viability, NB7+Caspase-8, run 1; at 12.5 µM (top of the series) unless noted
# [6] = as above; conditions: NB7 neuroblastoma +caspase-8, no TRAIL, compound-alone cytotoxicity counter-screen, luminescence viability, NB7+Caspase-8, run 2; at 12.5 µM (top of the series) unless noted
# Chain of Tumor necrosis factor receptor superfamily member 10B (Homo sapiens) (O14763 whole entry, looked up): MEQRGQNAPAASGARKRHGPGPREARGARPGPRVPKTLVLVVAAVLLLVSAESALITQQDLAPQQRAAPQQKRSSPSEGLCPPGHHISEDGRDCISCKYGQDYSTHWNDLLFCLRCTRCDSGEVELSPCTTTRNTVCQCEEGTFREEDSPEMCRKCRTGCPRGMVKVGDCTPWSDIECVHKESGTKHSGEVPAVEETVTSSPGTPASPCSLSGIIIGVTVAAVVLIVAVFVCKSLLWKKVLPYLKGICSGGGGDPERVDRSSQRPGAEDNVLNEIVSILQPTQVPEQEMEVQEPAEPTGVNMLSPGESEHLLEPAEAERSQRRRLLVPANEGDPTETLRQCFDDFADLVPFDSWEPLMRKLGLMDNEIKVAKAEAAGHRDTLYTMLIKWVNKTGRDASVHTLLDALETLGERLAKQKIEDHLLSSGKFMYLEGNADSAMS
SMILES,activity [1] [%],activity [2] [%],"activity, % sensitization [3] [%]","activity, % sensitization [4] [%]","activity, % sensitization [5] [%]","activity, % sensitization [6] [%]"
O=C(N/N=C/c1ccc2cccnc2c1)c1ccco1,47.2,37,37.5,50.7,39.1,35.6
C=Cc1ccc(Cn2c(C)c(C(=O)NCc3cccc(C(F)(F)F)c3)sc2=O)cc1,60.2,20.5,-5.7,-12.9,5.05,6.45
Clc1nc(Cl)c2ncn(-c3ccccc3)c2n1,81,52.3,-4.89,-7.36,2.2,-11.5
CCOc1ccc(/C=C/C(=O)Nc2cccc(C(C)=O)c2)cc1,50.7,37.2,14.7,23.8,37.9,17.4
CCOC(=O)c1cnc2c(-c3ccccc3)cnn2c1N,62.2,54.7,38.5,22.1,13.3,5.35
COc1cccc(C(=O)Nc2ccc(C3CC3(Cl)Cl)cc2)c1 (configuration not stated),47,46.5,12.6,30.2,5.52,21.8
Cc1ccc2c(c1)-c1nc3ccccc3cc1C2=NC1CCCCC1,49.6,41.6,26.1,46.1,4.61,-9.3
Cc1ccc(S(=O)(=O)Nc2ccccc2C(=O)Nc2nc(-c3ccc(F)cc3)cs2)cc1,56.5,51.6,32,39.6,24.6,40.4
Cc1nc(Cl)c2oc3ccccc3c2n1,84,31.1,-4.95,-0.917,-7.33,-8.16
CCOC(=O)C(=C1Nc2ccccc2N1)n1c(-c2cccnc2)nc2ccccc21,55.9,52,44.5,36.8,-4.97,41.7
CN(C(=O)COC(=O)c1cnc(Cl)c(Cl)c1)C1CCCCC1,68.5,47.4,11.9,14.2,-5.35,13.1
O=C(NNC(=O)c1cc(OCC(F)(F)F)ccc1OCC(F)(F)F)c1ccc(Cl)c(Cl)c1,63.5,50.9,-9.65,2.58,-2.88,0.592
Cc1onc(-c2c(Cl)cccc2Cl)c1C(=O)ONC(=O)c1ccccc1,72.9,30.8,1.55,-5.77,-2.95,-9.25
O=C(ONC1=NCCCCC1)c1ccc(Cl)cc1,89.3,47.2,16.1,23.5,7.61,44.2
O=C(Nc1ccc2c(c1)OCCO2)NC1CCCCC1,49.5,35.8,31.2,41.7,32.9,21
Cc1ccc(N=C/C(C(=O)C(F)(F)F)=C(\O)c2cccs2)cc1,56.1,53.8,83.3,63.5,-0.893,77.5
COCCCn1c(C(=O)Nc2ccc3c(c2)OCO3)cc2c(=O)n3cccc(C)c3nc21,70.2,28.2,-7.02,-8.71,-1.61,-25.9
CC1(C)N=C(N)N=C(N)N1c1ccc(CCCCc2ccccc2)cc1,53.6,54.3,58.2,52.2,1.29,66.9
CCOc1ccc(NC(=O)Nc2cccs2)cc1,63.8,46.8,36.3,52.3,40.7,47.8
O=C(N/N=C/c1cccnc1)c1ccc2c(c1)OCO2,51.9,42.5,32.8,32.4,32.2,46.2
CC(C)C(=O)Nc1ccc(NC(=O)c2ccccn2)cn1,53.6,53,34.7,36.7,8.97,37.8

SMILES,activity [1] [%],activity [2] [%],"activity, % sensitization [3] [%]","activity, % sensitization [4] [%]","activity, % sensitization [5] [%]","activity, % sensitization [6] [%]"
CCCCCCCn1c2c(c(=N)c3ccccc31)CCC2,64.8,51.8,30.9,38.9,0.756,28
O/C(=C\c1ccc2ccccc2n1)c1ccc(O)cc1O,62.3,42.8,31.9,48.7,1.18,20.3
Cc1ccc(NC(=O)c2ccccc2O)cc1,61,48.8,28,37.1,29,31.3
COCCNC(=O)c1cc(-c2ccc(-c3ccccc3)cc2)nc2ccccc12,57.7,44.5,36.7,40.6,51,41.3
CN(C)c1ccc(N/C=C/C(=O)c2ccco2)cc1,62.6,22.4,53.8,49.4,18.4,43.5
Cc1nn(-c2ccccc2)c2nc(N)c(C#N)c(-c3ccc(F)cc3)c12,61.9,46.8,-8.21,4.3,6.23,37.2
O=C(Nc1ccc(Br)cc1F)c1ccc2c(c1)OCCO2,56.6,43,35.1,39.5,7.23,34.6
COc1ccc(/C=N/Nc2nc3ccccc3c(=O)n2-c2ccccc2)cc1OC,62.5,48.6,47.9,45.1,41,44.3
COc1ccccc1C=NNC(=O)NN=Cc1ccccc1OC,61,46.5,42.5,48.3,54.1,35.8
CC(C)CCn1cnc2c([nH]c3cccc(Cl)c32)c1=O,60.6,52.9,-14.6,-14,-4.11,0.76
Cc1ccn2cc(C(=O)Nc3ccc4c(c3)OCCO4)nc2c1,58.2,50.8,38.4,40.7,47.9,50.7
C#CC(=O)CC1(CN(Cc2ccccc2)C(=O)OC(C)(C)C)CCCCC1,97.7,49.4,78.9,34.5,89.9,57.8
CN(C)CCCN(C(=O)c1ccc(S(=O)(=O)N2CCCc3ccccc32)cc1)c1nc2ccc(F)cc2s1,55.7,52.9,-21.5,18.8,-8.84,17.9
O=C(NCC1CCCO1)c1ccc2c3n(nc2c1)-c1ccccc1CO3 (configuration not stated),52.9,54.6,29.1,41.5,21,11.7
COc1ccc(-c2cc(C(=O)OCC(=O)Nc3ccc4c(c3)OCO4)c3ccccc3n2)cc1,54.6,48.5,31.3,43.9,34.3,46.2
O=C(NC(=S)Nc1nc2c(s1)CCCC2)c1ccccc1,69.8,47.3,-8.98,47.5,2.65,-0.817
CCCCc1nc(NCCN)c(C#N)c2c1CSC(C)(C)C2,72.5,53.7,-8.34,-1.9,3.06,-6.28
O=C1CCCc2nc(N3CCc4ccccc43)ncc21,45.5,25.6,22.4,-9.35,0.829,-3.85
COC(=O)[C@]12CCCCC=C1N(Cc1cccc3ccccc13)C(=O)[C@H](CC(=O)NCc1ccc(OC)c(OC)c1)C2,66.4,53,24.8,43,16.7,36.7
Cc1cccc(CC(=O)Nc2cc(C)c3c(=O)oc4ccccc4c3n2)c1,67.3,45.5,-12.3,-4.35,-6.37,0.373
O=C1c2ccc(Cl)cc2S(=O)(=O)c2cccc(C(=O)N3CCC(Cc4ccccc4)CC3)c21,70.8,26.7,-6.25,3.7,-20.1,-5.15

SMILES,activity [1] [%],activity [2] [%],"activity, % sensitization [3] [%]","activity, % sensitization [4] [%]","activity, % sensitization [5] [%]","activity, % sensitization [6] [%]"
NNC(=O)C1CCCn2c1nc1sc3c(c1c2=O)CCCC3 (configuration not stated),51,52.8,5.3,-9.76,-17.6,12.5
COc1ccc(-c2nnc(SCC(=O)c3[nH]c(C)c(C(C)=O)c3C)o2)cc1,54.1,53.9,-37,-7.9,-20.2,-16.4
O=C(Nc1ccc2[nH]ccc2c1)c1cccs1,64,52.9,48.2,52.7,46.5,43.5
CSc1ccc(/C=C/c2ccc3cccc(O)c3n2)cc1,48.5,53.9,31.9,41.1,23.2,36.6
C(=C\c1ccco1)/c1nc2ccccc2[nH]1,57.9,31.6,-0.105,5.08,-6.68,-0.982
O=C1c2ccc3c4c(ccc(c24)C(=O)N1c1cccc(O)c1)C(=O)N(c1cccc(O)c1)C3=O,63.2,53.8,52.1,35.7,29.8,21.3
C#Cc1ccc(NC(=O)C2(C)CCN2C(=O)Cc2ccc(C(C)C)cc2)cc1 (configuration not stated),79.1,49.2,18.4,11.5,1.52,54.8
Cc1ccc2oc(-c3cccc(N)c3)nc2c1,60.5,46.2,45.8,58.3,53,34
CC(=O)c1ccc(NC(=O)Nc2cccnc2)cc1,52.1,45,32.2,44.9,35.1,43.9
O=c1cc(-c2ccccc2)nc2cc(-c3ccc(F)cc3)[nH]n12,57.6,47,5.68,-3.23,-19,-21.3
C/C(=N\NC(=O)c1csc(C)c1C)c1ccco1,46.9,40.4,34.8,13.8,22.5,-4.13
CCOc1ccc(-c2cc(C(=O)N3CCC(C)CC3)c3ccccc3n2)cc1,53.4,47.2,23.7,31.6,-3.22,-9.62
CCN(CC)c1ccc(/C=N/NC(=O)c2ccco2)cc1,56.5,53.3,25,39.3,34,23.6
O=C(N/N=C/c1cccc(OC(=O)c2ccco2)c1)c1ccc(F)cc1,57.1,28.9,54.4,46.3,49.2,40.8
Cn1c(=O)c2c(SCC(=O)Nc3ccccc3F)nc(C3CC3)nc2n(C)c1=O,50.8,44.9,-6.81,-10.3,-1.87,-25.4
COc1cccc(NC(=O)Nc2nccc(C)n2)c1,64.5,53,46.7,47.6,25.8,11.9
Cc1ccc2c(c1)C(=NC1CCCCC1)c1cc3ccccc3nc1-2,62.8,51.2,-15,-9.21,10.4,-8.89
CN1C[C@@H]2[C@@H]3C(=O)N(Cc4ccccc4)C(=O)[C@@H]3[C@](Cc3ccccc3)(C1=O)N2C(=O)c1ccc(C(C)(C)C)cc1,74.5,47.9,-1.09,15.8,7.44,-17
CCN(CC)S(=O)(=O)c1ccc(C(=O)OCC(=O)Nc2ccc(-c3nc4ccc(C)cc4s3)cc2)cc1,68.5,55,20.1,-0.711,13.4,-8.61
CN(C)CCCN(C(=O)c1ccc(C(=O)c2ccccc2)cc1)c1nc2ccc(F)cc2s1,64.6,34.9,12.1,3.85,0.995,25.8
